# Assay results from PubChem BioAssay AID1159580 (chemical genetic matrix, 2015).
# Among all 5,500 compounds or so, about 2,000 (36%) were called active. Roughly 18% stayed inconclusive and do not appear here. The list shows a part of the results. Unmarked numbers belong to inactive results. Cut-off read from the data, not from the text of the source: active = normalized growth mostly below about 0.91 (no sharp cut-off); inconclusive = no clear call, values can overlap the other calls; inactive = mostly above about 0.92.
# Experiment: chemical genetic growth profiling, strain panel (AID 1159580);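 note: tested at 20 µM; growth read once vehicle control cultures reached saturation at 30 °C; 1 = growth at the plate median or of vehicle wells; lower values mean less growth of the strain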
# Details: S. cerevisiae deletion strains, growth OD
# [1] = locus YDL101C, strain DUN1, hits give low values
# [2] = locus YHR030C, strain SLT2, hits give low values
# [3] = locus YAL013W, strain DEP1, hits give low values
# [4] = locus YDR150W, strain NUM1, hits give low values
# [5] = locus YEL061C, strain CIN8, hits give low values
# [6] = locus YGR078C, strain PAC10, hits give low values
# [7] = locus YHR087W, strain rtc3, hits give low values
# [8] = locus YJR043C, strain POL32, hits give low values
# [9] = locus YJR075W, strain HOC1, hits give low values
# [10] = locus YLR039C, strain RIC1, hits give low values
# [11] = locus YLR058C, strain SHM2 (second series), hits give low values
# [12] = locus YLR085C, strain ARP6, hits give low values
# [13] = locus YLR262C, strain YPT6, hits give low values
# [14] = locus YML094W, strain GIM5, hits give low values
# [15] = locus YMR219W, strain ESC1, hits give low values
# [16] = locus YMR263W, strain SAP30, hits give low values
# [17] = locus YMR307W, strain GAS1, hits give low values
# [18] = locus YNL153C, strain GIM3, hits give low values
# [19] = locus YNL298W, strain CLA4 (second series), hits give low values
# [20] = locus YNL322C, strain KRE1, hits give low values
# [21] = locus YNR030W, strain Alg12, hits give low values
# [22] = locus YPL055C, strain LGE1, hits give low values
# [23] = locus YPL241C, strain CIN2, hits give low values
# [24] = locus YPR135W, strain CTF4, hits give low values
compound,measurement,setting,value
OC(COCc1ccccc1)Cn1c2ccccc2c2ccccc21 (stereo unspecified),normalized growth,"locus YAR019C, strain CDC15, hits give low values",0.951
same,normalized growth,"locus YBL105C, strain PKC1, hits give low values",0.95
same,normalized growth,"locus YBR135W, strain CKS1, hits give low values",0.951
same,normalized growth,"locus YBR136W, strain MEC1, hits give low values",0.952
same,normalized growth,"locus YBR160W, strain CDC28, hits give low values",0.955
same,normalized growth,"locus YDL017W, strain CDC7, hits give low values",0.953
same,normalized growth,"locus YDL028C, strain MPS1, hits give low values",0.951
same,normalized growth,[1],0.98
same,normalized growth,"locus YDL108W, strain KIN28, hits give low values",0.952
same,normalized growth,"locus YDL132W, strain cdc53, hits give low values",0.952
same,normalized growth,"locus YDL214C, strain PRR2, hits give low values",0.903
same,normalized growth,"locus YDR052C, strain DBF4, hits give low values",0.965
same,normalized growth,"locus YDR054C, strain cdc34, hits give low values",0.939
same,normalized growth,"locus YDR226W, strain ADK1, hits give low values",0.965
same,normalized growth,"locus YDR477W, strain SNF1, hits give low values",0.888
same,normalized growth,"locus YER123W, strain YCK3, hits give low values",0.888
same,normalized growth,"locus YER133W, strain GLC7, hits give low values",0.876
same,normalized growth,"locus YFL009W, strain cdc4, hits give low values",0.964
same,normalized growth,"locus YFL029C, strain CAK1, hits give low values",0.947
same,normalized growth,"locus YFR003C, strain YPI1, hits give low values",0.947
same,normalized growth,"locus YFR019W, strain FAB1, hits give low values",0.954
same,normalized growth,"locus YFR028C, strain CDC14, hits give low values",0.96
same,normalized growth,"locus YGR040W, strain KSS1, hits give low values",0.888
same,normalized growth,"locus YGR052W, strain FMP48, hits give low values",0.874
same,normalized growth,"locus YGR092W, strain DBF2, hits give low values",0.838
same,normalized growth,[2],0.632 (active)
same,normalized growth,"locus YHR079C, strain IRE1, hits give low values",0.729
same,normalized growth,"locus YHR082C, strain KSP1, hits give low values",0.91
same,normalized growth,"locus YHR205W, strain SCH9, hits give low values",0.936
same,normalized growth,"locus YIL147C, strain SLN1, hits give low values",0.953
same,normalized growth,"locus YJL095W, strain BCK1, hits give low values",0.866
same,normalized growth,"locus YJL128C, strain PBS2, hits give low values",0.917
same,normalized growth,"locus YJL157C, strain FAR1, hits give low values",0.882
same,normalized growth,"locus YJR016C, strain ILV3, hits give low values",0.953
same,normalized growth,"locus YJR066W, strain TOR1 (second series), hits give low values",0.917
same,normalized growth,"locus YJR066W, strain TOR1, hits give low values",0.886
same,normalized growth,"locus YKL048C, strain ELM1, hits give low values",0.973
same,normalized growth,"locus YKL067W, strain YNK1, hits give low values",0.905
same,normalized growth,"locus YKL101W, strain HSL1, hits give low values",0.891
same,normalized growth,"locus YKL193C, strain SDS22, hits give low values",0.953
same,normalized growth,"locus YKL203C, strain TOR2, hits give low values",0.877
same,normalized growth,"locus YLR113W, strain HOG1, hits give low values",0.769 (active)
same,normalized growth,"locus YLR133W, strain CKI1, hits give low values",0.893
same,normalized growth,"locus YLR403W, strain SFP1, hits give low values",0.907
same,normalized growth,"locus YML070W, strain DAK1, hits give low values",0.876
same,normalized growth,"locus YMR001C, strain CDC5, hits give low values",0.944
same,normalized growth,"locus YMR205C, strain PFK2 (second series), hits give low values",0.939
same,normalized growth,"locus YMR277W, strain FCP1, hits give low values",0.955
same,normalized growth,"locus YNL006W, strain LST8, hits give low values",0.946
same,normalized growth,"locus YNL020C, strain ARK1, hits give low values",0.881
same,normalized growth,"locus YNL161W, strain CBK1, hits give low values",0.947
same,normalized growth,"locus YNL183C, strain NPR1, hits give low values",0.885
same,normalized growth,"locus YNL207W, strain RIO2, hits give low values",0.946
same,normalized growth,"locus YNL222W, strain SSU72, hits give low values",0.958
same,normalized growth,"locus YNL307C, strain MCK1 (second series), hits give low values",0.885
same,normalized growth,"locus YOL078W, strain AVO1, hits give low values",0.959
same,normalized growth,"locus YOL136C, strain PFK27, hits give low values",0.898
same,normalized growth,"locus YOR061W, strain CKA2, hits give low values",0.924
same,normalized growth,"locus YOR119C, strain RIO1, hits give low values",0.933
same,normalized growth,"locus YOR231W, strain MKK1, hits give low values",0.837
same,normalized growth,"locus YOR329C, strain SCD5, hits give low values",0.952
same,normalized growth,"locus YPL031C, strain PHO85, hits give low values",0.845
same,normalized growth,"locus YPL204W, strain HRR25, hits give low values",0.791
same,normalized growth,"locus YPL209C, strain IPL1, hits give low values",0.955
same,normalized growth,"locus YPL256C, strain CLN2, hits give low values",0.792 (active)
same,normalized growth,"locus YPR025C, strain CCL1, hits give low values",0.953
same,normalized growth,"locus YPR106W, strain ISR1, hits give low values",0.95
same,normalized growth,"locus YPR111W, strain DBF20, hits give low values",0.933
same,normalized growth,"strain NNK1, hits give low values",0.932
same,normalized growth,"strain TSCII, hits give low values",0.945
O=C(O)c1oc(C(=O)O)c(OCc2ccccc2)c1OCc1ccccc1,normalized growth,[3],1.01
same,normalized growth,"locus YBR229C, strain ROT2, hits give low values",1.02
same,normalized growth,"locus YCL061C, strain MRC1, hits give low values",0.984
same,normalized growth,[1],0.973
same,normalized growth,"locus YDL134C, strain PPH21, hits give low values",0.998
same,normalized growth,[4],0.973
same,normalized growth,[5],1.01
same,normalized growth,[6],0.976
same,normalized growth,[2],0.963
same,normalized growth,[7],1.03
same,normalized growth,[8],0.965
same,normalized growth,[9],0.988
same,normalized growth,[10],0.993
same,normalized growth,[11],1.02
same,normalized growth,[12],1.01
same,normalized growth,[13],0.981
same,normalized growth,[14],1.03
same,normalized growth,[15],0.997
same,normalized growth,[16],0.997
same,normalized growth,[17],1.03
same,normalized growth,[18],0.988
same,normalized growth,[19],0.986
same,normalized growth,[20],0.963
same,normalized growth,[21],0.998
same,normalized growth,[22],1.07
same,normalized growth,[23],1.01
same,normalized growth,[24],1
OCC(O)Cn1c2ccccc2c2ccccc21 (stereo unspecified),normalized growth,[3],1.01
same,normalized growth,[1],1.04
same,normalized growth,[4],1.03
same,normalized growth,[5],0.986
same,normalized growth,[6],1.02
same,normalized growth,"locus YGR229C, strain SMI1, hits give low values",0.994
same,normalized growth,[2],1.07
same,normalized growth,[7],0.953
same,normalized growth,"locus YJL187C, strain SWE1, hits give low values",1
same,normalized growth,[8],0.987
same,normalized growth,[9],1.01
same,normalized growth,[10],0.982
same,normalized growth,[11],0.988
same,normalized growth,[12],0.97
same,normalized growth,[13],0.959
same,normalized growth,[14],0.975
same,normalized growth,[15],0.986
same,normalized growth,[16],1.01
same,normalized growth,[18],1.02
same,normalized growth,[19],0.984
same,normalized growth,[20],0.999
same,normalized growth,[21],0.977
same,normalized growth,"locus YOL006C, strain TOP1, hits give low values",1
same,normalized growth,[22],0.932
same,normalized growth,[23],0.985
same,normalized growth,[24],1.02
CCCN(CC1CC1)c1nc(C)nc(Nc2c(Cl)cc(Cl)cc2Cl)c1Cl,normalized growth,[3],1.02
same,normalized growth,"locus YAL040C, strain CLN3, hits give low values",1.06
same,normalized growth,"locus YCL061C, strain MRC1 (second series), hits give low values",1
same,normalized growth,[4],1.01
same,normalized growth,"locus YDR363W, strain ESC2, hits give low values",0.999
same,normalized growth,"locus YER002W, strain NOP16, hits give low values",1.05
same,normalized growth,[9],1.01
same,normalized growth,[16],1.01
same,normalized growth,[17],1
same,normalized growth,[18],1.06
same,normalized growth,"locus YNL197C, strain WHI3, hits give low values",1.13 [resistant] (active)
same,normalized growth,"locus YNL224C, strain SQS1, hits give low values",1.05
same,normalized growth,"locus YOR083W, strain WHI5 (second series), hits give low values",1.18 [resistant] (active)
